Here are results for ten molecules from PubChem BioAssay (Tox21).

“And” between values parts separate entries of the source, which are not always exact repeats. Equal entries are not always repeated. A number with no mark means an inactive call. Inconclusive results are not listed. The source made the active and inactive calls. Unless noted, calls follow the shape of the dose curve; as a rule, active = well fitted curve in the direction sought with a large enough effect in the repeat runs; inconclusive = weak or mixed curves; inactive = no such curve, though single readings can be large; an effect the other way counts as inactive or inconclusive.

Experiment [1] can be described thus: qHTS assay to identify small molecule agonists of the androgen receptor (AR) signaling pathway in the presence of an antagonist - cell viability counter screen (AID 1259379). Also: nearly all actives have a fitted effect of over 25% in size. Also: potency is read from the fitted curve at half-maximal effect. In outline: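 Viability counter screen: CellTiter-Fluor fluorescence, measured in the same wells as the luciferase read-out. MDA-kb2 cells, 3,000/well, with nilutamide at 3.0uM final and compounds at 15 concentrations, 16 hr at 37C, 0% CO2.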

Experiment [2] in a line: qHTS assay to identify small molecule agonists of the estrogen receptor beta (ER-beta) signaling pathway - cell viability counter screen (AID 1259380). Also: nearly all actives have a fitted effect of over 30% in size. Also: potency is read from the fitted curve at half-maximal effect. In outline:
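Luminescence read-out (CellTiter-Glo, 30 min, room temp) taken in the same wells as the beta-lactamase reporter assay; ER-beta-UAS-bla HEK293T cells exposed to DMSO-dissolved compounds for 16 hr at 37C in 2% charcoal-stripped FBS medium.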
(qHTS replaces the single test concentration by a dilution series.)

Experiment [3] is described as follows: qHTS assay to identify small molecule antagonists of the estrogen receptor beta (ER-beta) signaling pathway - cell viability counter screen (AID 1259382). Also: nearly all actives have a fitted effect of over 55% in size. Also: potency is read from the fitted curve at half-maximal effect. In outline:
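Luminescent ATP read-out (CellTiter-Glo, 30 min, RT) taken in the same wells as the bla reporter assay. HEK293T ER-beta-UAS-bla cells in 2% charcoal-stripped FBS were exposed to compounds with 1nM E2 for 16 hr at 37C.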

A short description of experiment [4]: qHTS assay to identify small molecule agonists or antagonists of the thyroid stimulating hormone receptor (TSHR) signaling pathway - wild type cell line counter screen (AID 1259384; calls by dose curve). In outline:
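Wild-type Hek293 cells, 800/well, 18 h at 37C, then compound with Ro20-1724 for 30 min RT. cAMP by HTRF (cAMP-d2/anti-cAMP cryptate), 1 h RT, fluorescence read. 15 concentrations, triplicates.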

Experiment [5] has as its target Thyrotropin receptor (Homo sapiens) (UniProt P16473). The experiment is described as follows: qHTS assay to identify small molecule antagonists of the thyroid stimulating hormone receptor (TSHR) signaling pathway (AID 1259385; calls by dose curve; also: nearly all actives have a fitted effect of over 20% in size). In outline: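 TSHR-HEK293 cells (800/well) plated 18 h, then compounds with Ro20-1724 and TSH at 1.5 ng/mL final, 30 min at room temperature. cAMP quantified by HTRF (cAMP-d2/anti-cAMP-cryptate, 1 h); 15 concentrations in triplicate.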

The nature of experiment [6]: qHTS assay to identify small molecule agonists of the estrogen receptor alpha (ER-alpha) signaling pathway in the presence of an antagonist - cell viability counter screen (AID 1259386).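 Also: cells exposed to compounds for 22 h at 37 °C before the viability read; nearly all actives have a fitted effect of over 30% in size.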 Also: potency is read from the fitted curve at half-maximal effect. In outline:
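Read-out: CellTiter-Fluor fluorescence after 1hr reagent incubation, measured in the same wells as the luciferase readout. VM7Luc4E2 cells were exposed to 15 compound concentrations with 10.0nM ICI-182,780 for 22hr at 37C.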

In experiment [7] the target is Progesterone receptor (Homo sapiens) (UniProt P06401). The experiment in a line: qHTS assay to identify small molecule agonists of the progesterone receptor (PR) signaling pathway (AID 1346784; calls by dose curve; also: nearly all actives have a fitted effect of over 30% in size). In outline: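 The screen uses PR-UAS-bla HEK 293T cells in charcoal-stripped serum (2%). Compounds are applied for 16 hr at 37C after a 6 hr pre-incubation, and reporter activity is detected with a FRET beta-lactamase substrate after 2 hr at room temperature.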

For experiment [8] the target is unchanged. The experiment in a line: qHTS assay to identify small molecule antagonists of the progesterone receptor (PR) signaling pathway (AID 1346795; active = well fitted inhibition curve with a large enough effect in the signal ratio in the repeat runs, not every such curve was filed as active; the % refers to the signal ratio; also: potency is read from the fitted curve at half-maximal effect). In outline:
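After 6 hr plating at 37C in 2% stripped-serum medium, PR-UAS-bla HEK293T cells got compounds, then 1 nM R5020. Sixteen hours later, LiveBLAzer substrate was applied for 2 hr at room temperature and fluorescence was recorded.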

The nature of experiment [9]: qHTS assay to identify small molecule antagonists of the TGF-beta/Smad signaling pathway - cell viability counter screen (AID 1346824). Also: nearly all actives have a fitted effect of over 50% in size. In outline:
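SBE-bla HEK 293T cells, incubated overnight, then compound plus 0.25 ng/mL TGF-beta1 (stock added) for 5 hr at 37 C. Viability was read in the same wells by CellTiter-Glo luminescence after 30 min at room temperature.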

Experiment [10] is described as follows: qHTS assay to identify small molecule agonists of the TGF-beta/Smad signaling pathway - cell viability counter screen (AID 1346829). Also: top concentration of the series differs between compounds; nearly all actives have a fitted effect of over 45% in size. In outline:
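Tox21 qHTS format: SBE-bla HEK 293T cells treated with DMSO-dissolved compounds for 5 hr; CellTiter-Glo luminescence after 30 min at room temperature.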

The nature of experiment [11]: qHTS assay to identify small molecule agonists of the TGF-beta/Smad signaling pathway (AID 1346859; active = well fitted activation curve with a large enough effect in the signal ratio in the repeat runs, not every such curve was filed as active; the % refers to the signal ratio; also: series mostly up to about 77 µM). In outline:
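Dual-wavelength fluorescence (460/530 nm emission) quantified beta-lactamase expression under the Smad binding element in HEK 293T cells following 5 hr compound treatment at 37 C.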

Experiment [12] deals with Thyrotropin-releasing hormone receptor (Homo sapiens) (UniProt P34981). The experiment is described as follows: qHTS assay to identify small molecule agonists of the thyrotropin-releasing hormone receptor (TRHR) signaling pathway (AID 1346891; calls by dose curve;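 also: HEK293 cells expressing TRHR with calcium dye readout; series mostly up to about 58 µM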). In outline:
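Kinetic fluorescence (3 min, 1 s intervals) reported intracellular calcium after compound transfer onto TRHR-Hek293 cells pre-loaded with dye for 2 h at 37 °C.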

A short description of experiment [13]: Human pregnane X receptor (PXR) small molecule agonists, qHTS cell viability counter screen (AID 1346977). Also: nearly all actives have a fitted effect of over 50% in size. Also: potency is read from the fitted curve at half-maximal effect. In outline:
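HepG2 cells stably carrying the PXR-Luc reporter are cultured with 5% charcoal-stripped FBS and treated with compounds for 24hr. CellTiter-Fluor is added at 23hr and fluorescence is read after 1hr.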

The nature of experiment [14]: qHTS assay to identify small molecule antagonists of the progesterone receptor (PR) signaling pathway - cell viability counter screen (AID 1346798). Also: nearly all actives have a fitted effect of over 50% in size. Also: potency is read from the fitted curve at half-maximal effect. In outline: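 Viability was determined by ATP-based luminescence (CellTiter-Glo) in PR-UAS-bla HEK293T cells cultured in 2% charcoal-stripped serum and incubated 16 hr with compounds under R5020 stimulation.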
For experiment [15], the target named is Estrogen receptor (Homo sapiens) (UniProt P03372). The experiment in a line: qHTS assay to identify small molecule agonists of the estrogen receptor alpha (ER-alpha) signaling pathway in the presence of an antagonist (AID 1259383; calls by dose curve; also: top concentration of the series differs between compounds; nearly all actives have a fitted effect of over 15% in size). In outline:
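Luciferase luminescence (ONE-Glo, 30min at room temperature) measured in VM7Luc4E2 cells after 22hr compound exposure at 15 concentrations, with 10.0nM ICI-182,780 final present; cells express endogenous ER-alpha and carry four EREs upstream of luciferase.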

Experiment [16] can be described thus: qHTS assay to identify small molecule agonists of the progesterone receptor (PR) signaling pathway - cell viability counter screen (AID 1346799; calls by dose curve; also: nearly all actives have a fitted effect of over 45% in size; also: potency is read from the fitted curve at half-maximal effect). In outline:
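Viability was scored by ATP luminescence (CellTiter-Glo, 30 min, room temperature) in the same wells used for the reporter readout, after 16 hr compound exposure of PR-UAS-bla HEK293T cells.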

Experiment [17] concerns the target Thyrotropin-releasing hormone receptor (Homo sapiens) (UniProt P34981). The experiment is described as follows: qHTS assay to identify small molecule antagonists of the thyrotropin-releasing hormone receptor (TRHR) signaling pathway (AID 1346877; active = well fitted inhibition curve with a large enough effect in the repeat runs, not every such curve was filed as active; also: series mostly up to about 51 µM). In outline: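 HEK293/TRHR cells, 18 h, 37 °C; Ca2+ dye 2 h; cpd 5 min RT; TRH 1 nM final; fluorescence read 3 min, 1 s intervals; 15 concs, triplicate.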

Experiment [18] concerns the target Androgen receptor (Homo sapiens) (UniProt P10275). The experiment is described as follows: qHTS assay to identify small molecule agonists of the androgen receptor (AR) signaling pathway in the presence of an antagonist (AID 1259381; calls by dose curve; also: nearly all actives have a fitted effect of over 15% in size). In outline:
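Luciferase read-out (ONE-Glo, 30min room temperature) in MDA-kb2 MMTV-reporter cells; agonist mode run in presence of AR antagonist nilutamide, 3.0uM final. Compounds tested as 15-point series, 16hr exposure at 37C, 0% CO2.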

Sequence of Thyrotropin-releasing hormone receptor (Homo sapiens) (P34981 whole entry, looked up): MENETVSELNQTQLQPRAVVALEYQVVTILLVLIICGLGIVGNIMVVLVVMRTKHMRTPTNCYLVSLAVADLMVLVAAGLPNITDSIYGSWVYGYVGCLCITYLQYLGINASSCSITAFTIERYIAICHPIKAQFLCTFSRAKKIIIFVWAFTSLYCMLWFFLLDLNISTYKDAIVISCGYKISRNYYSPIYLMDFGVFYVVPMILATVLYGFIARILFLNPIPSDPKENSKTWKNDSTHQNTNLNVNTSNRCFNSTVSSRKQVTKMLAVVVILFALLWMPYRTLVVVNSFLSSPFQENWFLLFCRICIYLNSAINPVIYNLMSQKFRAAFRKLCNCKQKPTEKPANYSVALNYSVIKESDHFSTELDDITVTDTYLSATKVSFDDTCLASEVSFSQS
Sequence of Estrogen receptor (Homo sapiens) (P03372 whole entry, looked up): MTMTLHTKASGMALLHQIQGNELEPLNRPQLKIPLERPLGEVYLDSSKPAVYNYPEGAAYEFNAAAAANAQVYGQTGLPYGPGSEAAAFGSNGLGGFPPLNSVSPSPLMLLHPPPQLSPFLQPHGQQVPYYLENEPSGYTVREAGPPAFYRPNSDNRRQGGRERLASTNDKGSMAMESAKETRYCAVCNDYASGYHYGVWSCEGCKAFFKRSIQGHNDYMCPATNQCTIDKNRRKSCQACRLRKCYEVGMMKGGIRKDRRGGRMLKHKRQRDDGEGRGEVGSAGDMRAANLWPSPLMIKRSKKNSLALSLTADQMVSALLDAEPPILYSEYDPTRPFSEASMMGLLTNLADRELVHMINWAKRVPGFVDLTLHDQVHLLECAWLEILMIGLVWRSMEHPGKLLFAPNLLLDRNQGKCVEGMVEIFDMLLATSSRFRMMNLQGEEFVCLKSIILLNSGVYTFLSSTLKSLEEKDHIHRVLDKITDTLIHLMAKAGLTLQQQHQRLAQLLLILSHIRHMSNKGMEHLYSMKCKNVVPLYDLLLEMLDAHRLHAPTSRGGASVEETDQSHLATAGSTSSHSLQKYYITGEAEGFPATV
Sequence of Thyrotropin receptor (Homo sapiens) (P16473 whole entry, looked up): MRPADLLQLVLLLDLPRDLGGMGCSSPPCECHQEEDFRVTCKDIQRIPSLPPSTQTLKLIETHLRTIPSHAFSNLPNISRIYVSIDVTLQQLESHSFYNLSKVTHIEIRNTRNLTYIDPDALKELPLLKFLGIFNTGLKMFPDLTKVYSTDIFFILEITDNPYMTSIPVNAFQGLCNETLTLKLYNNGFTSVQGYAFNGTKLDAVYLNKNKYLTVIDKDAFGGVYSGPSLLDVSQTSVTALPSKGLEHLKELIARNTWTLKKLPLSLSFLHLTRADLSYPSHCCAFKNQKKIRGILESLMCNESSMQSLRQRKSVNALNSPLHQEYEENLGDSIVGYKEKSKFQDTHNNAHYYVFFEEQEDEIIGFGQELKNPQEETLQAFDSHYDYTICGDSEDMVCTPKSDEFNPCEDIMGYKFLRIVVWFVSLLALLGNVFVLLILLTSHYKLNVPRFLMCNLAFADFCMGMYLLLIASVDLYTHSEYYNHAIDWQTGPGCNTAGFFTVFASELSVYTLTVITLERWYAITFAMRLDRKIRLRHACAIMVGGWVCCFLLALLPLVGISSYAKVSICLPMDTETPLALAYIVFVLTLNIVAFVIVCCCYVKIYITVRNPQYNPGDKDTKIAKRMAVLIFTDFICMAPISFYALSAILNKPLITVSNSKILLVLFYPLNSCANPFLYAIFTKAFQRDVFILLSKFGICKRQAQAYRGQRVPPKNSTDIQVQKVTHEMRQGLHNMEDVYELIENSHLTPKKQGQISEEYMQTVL
Sequence of Progesterone receptor (Homo sapiens) (P06401 whole entry, looked up): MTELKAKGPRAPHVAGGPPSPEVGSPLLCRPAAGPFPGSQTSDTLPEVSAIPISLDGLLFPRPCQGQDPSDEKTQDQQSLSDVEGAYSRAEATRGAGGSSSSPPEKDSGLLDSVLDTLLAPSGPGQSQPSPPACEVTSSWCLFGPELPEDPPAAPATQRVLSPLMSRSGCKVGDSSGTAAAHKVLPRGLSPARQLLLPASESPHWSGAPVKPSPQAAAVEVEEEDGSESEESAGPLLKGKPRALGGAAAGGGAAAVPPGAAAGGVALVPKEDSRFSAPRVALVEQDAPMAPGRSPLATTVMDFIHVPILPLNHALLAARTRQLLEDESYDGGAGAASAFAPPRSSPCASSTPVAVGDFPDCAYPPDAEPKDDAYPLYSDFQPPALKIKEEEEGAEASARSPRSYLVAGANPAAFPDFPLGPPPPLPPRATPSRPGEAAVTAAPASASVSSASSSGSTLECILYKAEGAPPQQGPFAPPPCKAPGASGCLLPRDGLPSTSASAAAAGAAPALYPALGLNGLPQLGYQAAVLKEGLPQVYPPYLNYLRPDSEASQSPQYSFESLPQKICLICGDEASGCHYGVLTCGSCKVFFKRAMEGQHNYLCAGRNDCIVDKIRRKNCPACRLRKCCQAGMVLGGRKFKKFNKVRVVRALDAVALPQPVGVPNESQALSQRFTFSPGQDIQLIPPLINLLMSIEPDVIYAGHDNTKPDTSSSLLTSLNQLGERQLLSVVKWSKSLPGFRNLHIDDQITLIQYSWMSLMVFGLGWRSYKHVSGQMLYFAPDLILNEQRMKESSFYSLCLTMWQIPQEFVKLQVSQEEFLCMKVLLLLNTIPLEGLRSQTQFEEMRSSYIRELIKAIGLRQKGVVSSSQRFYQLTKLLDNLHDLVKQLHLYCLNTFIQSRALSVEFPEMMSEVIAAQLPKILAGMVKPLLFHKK
Sequence of Androgen receptor (Homo sapiens) (P10275 whole entry, looked up): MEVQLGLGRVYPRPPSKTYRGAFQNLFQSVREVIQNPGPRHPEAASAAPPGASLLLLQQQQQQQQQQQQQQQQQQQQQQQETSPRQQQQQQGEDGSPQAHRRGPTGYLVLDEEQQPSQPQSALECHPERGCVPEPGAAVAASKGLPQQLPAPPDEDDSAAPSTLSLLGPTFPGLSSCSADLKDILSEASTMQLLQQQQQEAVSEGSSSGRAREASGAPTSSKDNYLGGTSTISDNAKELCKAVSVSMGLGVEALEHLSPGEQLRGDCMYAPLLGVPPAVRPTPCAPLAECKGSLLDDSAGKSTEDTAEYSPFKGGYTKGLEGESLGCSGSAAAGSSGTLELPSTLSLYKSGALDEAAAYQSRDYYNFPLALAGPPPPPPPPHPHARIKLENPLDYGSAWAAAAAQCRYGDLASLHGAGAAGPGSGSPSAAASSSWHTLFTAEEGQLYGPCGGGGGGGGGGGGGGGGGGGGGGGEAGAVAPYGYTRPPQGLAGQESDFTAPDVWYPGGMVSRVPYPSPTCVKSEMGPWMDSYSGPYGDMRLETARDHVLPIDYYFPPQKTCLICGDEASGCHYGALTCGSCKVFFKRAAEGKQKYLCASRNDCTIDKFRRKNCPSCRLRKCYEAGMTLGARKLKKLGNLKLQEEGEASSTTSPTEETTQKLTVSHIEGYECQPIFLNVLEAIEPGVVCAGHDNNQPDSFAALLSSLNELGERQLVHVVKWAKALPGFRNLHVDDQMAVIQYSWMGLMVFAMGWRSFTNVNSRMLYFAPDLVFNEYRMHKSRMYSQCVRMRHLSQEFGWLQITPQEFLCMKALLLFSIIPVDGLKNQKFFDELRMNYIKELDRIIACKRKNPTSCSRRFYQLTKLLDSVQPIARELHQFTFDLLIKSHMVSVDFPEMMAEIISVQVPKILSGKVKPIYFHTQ

Consider `CC(C)(c1cc(Br)c(O)c(Br)c1)c1cc(Br)c(O)c(Br)c1`, for which the Potency entry in experiment [1], in experiment [5], in [6], in [9], in [10] and in [11] was “inactive” in each case. Besides, the Potency entry in experiment [12] and in [13] was “inactive” each time. Further, the Potency was 68.3 µM (active) and 68.4 µM (active) in experiment [2]; 68.4 µM (active) in [3]; 13.6 µM (active) and 17.2 µM (active) in [8]. Also, the molecule was classed as inactive in experiment [4] and in experiment [7].
For the molecule `CN1[C@@H]2CC[C@@H]1CC(OC(=O)C(CO)c1ccccc1)C2` (stereo partly specified), the Potency result in experiment [1], in experiment [2], in experiment [3], in experiment [6], in [8] and in experiment [14] was “inactive” throughout. Further, the Potency result in [9], in experiment [10], in experiment [11] and in [13] was “inactive” throughout. In addition, in experiment [7], the molecule was classed as inactive.
Consider `CC(COC(=O)c1ccccc1)OC(=O)c1ccccc1` (stereo unspecified), for which the Potency entry in experiment [1], in experiment [2], in [3], in experiment [15], in experiment [5] and in experiment [6] was “inactive” each time. Moreover, the Potency entry in [14], in experiment [16], in experiment [9], in [10], in experiment [11] and in experiment [13] was “inactive” throughout. For the same molecule, the outcome in experiment [7] was inactive.
In the case of `S=P(N1CC1)(N1CC1)N1CC1`, the Potency result in experiment [1], in experiment [2], in experiment [3], in [15], in experiment [6] and in experiment [10] was “inactive” each time. Besides, the Potency entry in experiment [11], in experiment [17], in experiment [12] and in [13] was “inactive” throughout. The outcome in [4] and in experiment [7] was inactive.
Consider `CCN(CC)c1ccc(N)cc1`, for which the Potency in experiment [1] was 19.9 µM (active); in experiment [3], 49.9 µM (active); in experiment [6] it was 28.1 µM (active); in experiment [14], 44.5 µM (active); in [16], 44.5 µM (active); in experiment [13], 15.8 µM (active). Further, the call in experiment [4] was inactive. In addition, the Potency entry in experiment [17] and in experiment [12] was “inactive” throughout.
Regarding `C=CCCCCCCC=C`, the Potency entry in experiment [1], in experiment [3], in experiment [9], in [10], in experiment [11] and in [17] was “inactive” throughout. Moreover, the Potency result in [12] and in experiment [13] was “inactive” in each case.
On to `CN(C)c1ccc(N=NS(=O)(=O)O)cc1`, for which the Potency is 16.2 µM (active) in experiment [1], 38.6 µM (active) in [6] and 20.4 µM (active) in [13]. For the same molecule, the Potency entry in [18], in [9], in [11], in experiment [17] and in experiment [12] was “inactive” throughout. Besides, the molecule was called inactive in experiment [7].
For `CCC1(c2cnc[nH]2)Cc2ccccc2C1`, the Potency result in experiment [1], in [3], in experiment [6], in experiment [14], in experiment [16] and in [9] was “inactive” throughout. The Potency result in experiment [11], in experiment [17], in experiment [12] and in experiment [13] was “inactive” each time.
With `CNC(=S)NN`, the Potency result in [1], in experiment [15], in [5], in [6], in experiment [9] and in experiment [10] was “inactive” each time. In addition, the Potency entry in experiment [11] is “inactive”. Besides, the Potency in experiment [2] was 17.2 µM (active); in experiment [14] it was 13.7 µM (active); in experiment [13], 12.2 µM (active). In experiment [4], the outcome was inactive.
Consider `O=C(c1ccccc1)c1cc(Cl)ccc1O`, for which the Potency result in experiment [1], in experiment [15], in experiment [6], in experiment [9], in experiment [10] and in experiment [11] was “inactive” throughout. Also, the Potency entry in [17], in [12] and in experiment [13] was “inactive” in each case. The molecule was called inactive in [7].
